Experiments:
Type in all cases: functional
[1] = system: Plasmodium falciparum; assay: GSK_TCMDC: Inhibition of Plasmodium falciparum 3D7 in whole red blood cells, using parasite LDH activity as an index of growth. Test compounds present at 2uM
[2] = system: Plasmodium falciparum; assay: GSK_TCMDC: Inhibition of Plasmodium falciparum Dd2 in whole red blood cells, using parasite LDH activity as an index of growth. Test compounds present at 2uM
[3] = system: HepG2; assay: GSK_TCMDC: Percent inhibition of human HepG2 cell line. Test compounds present at 10uM.

SMILES	Inhibition [1] [%]	Inhibition [2] [%]	Inhibition [3] [%]
CCN(CC)CCN(Cc1ccc(-c2ccc(C(F)(F)F)cc2)cc1)C(=O)Cn1c(CCc2c(F)ccc(F)c2F)nc(=O)c2ccccc21.O=C(O)C(O)C(O)C(=O)O	98	62	44
COc1ccc(OC)c(C=NNc2nc3ccccc3[nH]2)c1	99	28	0
FC(F)(F)c1ccc2[nH]c(-c3ccc(-c4cccc(CNCCc5ccncc5)c4)s3)nc2c1.O=C(O)C(F)(F)F	100	95	20
CCCC(C)NC[C@@H](O)[C@H](Cc1ccccc1)NC(=O)c1cc(NCC)cc(N2CCCCS2(=O)=O)c1.Cl (some centres undefined)	100	98	0
COc1cc2nccc(Nc3cc(C)cc(O)c3)c2cc1OC.Cl	97	0	0
CCN(CC)CCN(Cc1ccc(-c2ccc(C(F)(F)F)cc2)cc1)C(=O)Cn1c(CCc2ccc(F)c(F)c2F)nc(=O)c2ccc(F)cc21.O=C(O)C(O)C(O)C(=O)O	98	46	19
OCc1ccc(-c2cncc(Nc3ccc(F)c(Cl)c3)c2)cc1	92	99	2
CCNc1cc(C(=O)N[C@@H](Cc2ccccc2)[C@H](O)CNCCc2cc(OC)cc(OC)c2)cc(N2CCCCS2(=O)=O)c1.Cl	89	28	3
O=C(NCC1CCN(CC2CCCCC2)C1)c1cc(-c2cccc(C(F)(F)F)c2)cs1.O=C(O)C(F)(F)F (centres undefined)	96	21	47
COc1ccc(-c2cccc(NC(=O)c3ccc(F)cc3)c2)cc1CN1CCCN(C)CC1.O=C(O)C(F)(F)F	100	35	26
CCCc1cc(Cc2cnc(N)nc2N)cc(CCC)c1OC.Cl	92	1	18
O=C(C1CCN(c2nnnn2-c2ccccc2)CC1)N1CCc2ccccc2C1	97	97	0
COc1ccc2cc(C=NNc3nc4ccccc4[nH]3)c(Cl)nc2c1	100	90	2
CCCCOc1ccc(N2C(N)=NC(N)=NC2(C)C)cc1.Cl	97	3	16
Cc1ccc(S(=O)(=O)NC2CCN(c3ccnc4cc(Cl)ccc34)C2)cc1.O=C(O)C(F)(F)F (centres undefined)	99	90	21
COc1cc(F)c2ncc(Cl)c([C@H](O)CN3CCC(NCc4ccc5c(n4)NC(=O)CO5)CC3)c2c1.Cl	99	99	14
Cc1ccc(NC(=O)c2cc(Br)cc(N3CCCN(C)CC3)c2)cc1F.O=C(O)C(F)(F)F	87	1	15
NC(=O)COc1c(C2CCN(CCCCNC(=O)c3ccc(-c4ccc(Cl)cc4)c(O)c3)CC2)ccc2c1CCCC2	100	72	97
N=C(N)NC(=O)Nc1cc(Cl)c(F)c(Cl)c1	100	64	22
Cc1nc(C)c(-c2ccc(S(=O)(=O)c3ccc(Cl)cc3)cc2)c(O)c1Cl	98	96	0
O=C(Nc1ccc(Cl)cc1)c1cccc2nc(C(F)(F)F)[nH]c12	93	98	84
O=C(CN1CCC(NCc2cnc(-c3ccc(Cl)cc3)[nH]2)CC1)N1CCc2ccccc21	100	5	11
CCN(CCO)CCc1cccc(Nc2nccc(-c3c(-c4ccc(NC(=O)C(C)(C)C)cc4)nn4ccccc34)n2)c1.Cl	100	96	62
O=C(c1ccc(-c2ccc(-c3nc4cc(C(F)(F)F)ccc4[nH]3)s2)cc1)N1CCCCC1CN1CCC(O)C1 (centres undefined)	92	80	90
CCc1nonc1NC(=O)c1oc2c(C)c(C)ccc2c1C	89	64	1
CCOc1c(Br)cc(Br)cc1CNCCCCNc1nc2ccccc2[nH]1	100	37	25
COc1cc(Cc2cnc(N)nc2N)cc(OC)c1OCCCCCN1C(=O)c2ccccc2C1=O	97	4	5
CN1CCN(CC(O)CNC(=O)Nc2ccc(Br)cc2)CC1.O=C(O)C(F)(F)F (centres undefined)	100	100	5
